Results published in PubChem BioAssay AID2417 (National Center for Advancing Translational Sciences (NCATS), 2010).
Out of some 140,000 compounds screened, about 4,300 (3.1%) were called active. Roughly 21% stayed inconclusive and do not appear here. Shown is part of a subset that was picked to be rich in actives. Unmarked numbers belong to inactive results.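 The calls were made as follows: active = readout at or below -70, meaning at least 70% loss of cells showing the perinucleolar compartment, a nuclear body marking cancer cells; inconclusive = readout between -30 and a set limit; inactive = the rest.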

assay: High Content Assay for Compounds that inhibit the Assembly of the Perinucleolar Compartment; conditions: PC3M PTB-GFP, PNC prevalence imaging, 16 h; at 10 µM; stronger effect = lower value;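 also: plate controls were DMSO wells for no effect and camptothecin positive control wells for full effect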
Procedure, shortened: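 Compounds are pinned in duplicate onto adhered PC3M cells stably expressing GFP-tagged PTB and incubated 16 h at 37 C. Cells are then fixed, nuclei stained with Hoechst, and PNC-positive cells counted.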

SMILES	activity change (PNC), negative = inhibition
COc1ccc(-c2nc(SCC(=O)N3CCOCC3)n[nH]2)cc1	-17.8%
O=C(Nc1ccccc1)N1CCN(Cc2ccccc2)CC1	47.3%
CC1(C)C(C=C(Cl)Cl)C1C(=O)N(Cc1ccc(Cl)cc1)C1CCS(=O)(=O)C1 (stereo unspecified)	32.1%
CS(=O)(=O)Nc1ccc(C(=O)N2CCCC2)cc1	3.33%
CC1(C)Cc2cccc(OCC(=O)Nc3nccs3)c2O1	-87.8% (active)
CCS(=O)(=O)Nc1cccc(-c2cc(-c3ccccc3)c3cc(C)ccc3n2)c1	81.5%
CCOc1ccc(NC(=S)N2CCC(N(C)CC3CCCO3)CC2)cc1 (stereo unspecified)	0.566%
CCNc1nc(NC(C)C)nc(OCCOC(=O)c2ccccc2)n1	-100% (active)
CN(C)S(=O)(=O)c1cc(NC(=O)CN2C(=O)NC3(CCCc4ccccc43)C2=O)ccc1Cl (stereo unspecified)	71.5%
Cc1ccc(-n2[nH]c(C)c(/C=N/NC(=O)c3cccc([N+](=O)[O-])c3)c2=O)cc1C	3.84%
CCN1CCN(C(=O)C2(NC(=O)Nc3cccc(F)c3)CCCCC2)CC1	-83.6% (active)
COc1ccc(/C=C/C(=O)NC(=S)NN2CCCCC2c2cccnc2)cc1 (stereo unspecified)	-29.3%
Cc1ccc(OCCOCCOc2ccc(Br)cc2/C=N\NC(=O)c2ccncc2)cc1	-9.62%
CCc1nnc(NC(=O)C2CCCN2S(=O)(=O)c2ccccc2)s1 (stereo unspecified)	0.753%
c1n[nH]c(NCc2ccc3c(c2)OCO3)n1	-81.5% (active)
O=C(Nc1cccc(S(=O)(=O)N2CCCCC2)c1)c1ccc2c(c1)OCO2	-20.4%
COC(=O)Cc1ccc(OCC(=O)Nc2ccc(OC(F)(F)F)cc2)cc1	-17.1%
C=C(C)C1CC=C(C)/C(=N\NC(=O)CNc2ccccc2OC)C1 (stereo unspecified)	-81.8% (active)
Cc1cc(Nc2ccccc2)n(C(=O)c2ccc(N)cc2)n1	-86.2% (active)
COCC(=O)Nc1cc(C(=O)OC)cc(C(=O)OC)c1	0.32%
N=c1c2c(-c3ccccc3)c(-c3ccccc3)n(Cc3ccccc3)c2ncn1CCCO	-90.2% (active)
Cc1nonc1NC(=O)c1ccccc1Br	-15.2%
O=C1/C(=C\c2ccccc2Cl)SC(=S)N1CCC(=O)N1CCCc2ccccc21	47.3%
Cc1ccc2[nH]c(=O)c(CC=C(Cl)Cl)c(C)c2c1	8.75%

SMILES	activity change (PNC), negative = inhibition
Oc1ccc(Br)cc1C=Nc1ccc2[nH]ncc2c1	18.8%
CCOc1ccc(NC(=O)c2ccc(CSc3nnnn3C)cc2)cc1	-8.75%
N#CC1=C(N)N(c2ccccc2)C2=C(C(=O)CCC2)C1c1ccccc1 (stereo unspecified)	5.97%
COc1ccc(/C=C/C(=O)OCC(=O)Nc2cccc(Oc3ccccc3)c2)c(OC)c1	25.2%
CCC(=O)Nc1c(S(=O)(=O)c2ccccc2)c2nc3ccccc3nc2n1Cc1ccccc1	8.42%
CS(=O)(=O)c1sc2nc(-c3ccccc3)cc(-c3ccccc3)c2c1N	18.6%
COC(=O)NNC(=O)C1CCC(C)CC1 (stereo unspecified)	21.6%
CCOC(=O)c1ccc(N/C(=N/S(=O)(=O)c2ccccc2)c2ccccc2)cc1	3.77%
COC(=O)c1sccc1NC(=O)COc1ccc(Cl)cc1	-3.53%
CC(C)(C)c1cc(C(=O)NCc2cccnc2)ccn1	47.5%
Cc1cnc(NC(=O)CSc2c(Cl)cccc2Cl)s1	79.3%
Cc1ccc(NC(=O)CN2CCC3(O)CCCCC3C2c2ccc3c(c2)OCO3)c(C)c1 (stereo unspecified)	-90% (active)
O=C(Nc1ccn(Cc2ccccc2)n1)c1n[nH]c([N+](=O)[O-])c1Cl	5.38%
CCS(=O)(=O)N1Cc2ccccc2CC1C(=O)Nc1nc2ccc(F)cc2s1 (stereo unspecified)	48.1%
Cc1ccccc1N/C(SCc1ccc(Cl)cc1)=C(/C#N)C(N)=O	-1.22%
Cc1onc(-c2ccccc2Cl)c1C(=O)NCCn1ccc2ccccc21	-12.7%
Cc1nc2ccccc2nc(C)c1=NOCc1ccc(Cl)cc1Cl	-24.9%
CCCCN(C)C(=O)C1CCN(Cc2ccccn2)CC1	-84.5% (active)
COc1ccccc1NC1=NC(c2ccc(Cl)cc2)N=C(N)N1 (stereo unspecified)	-92.7% (active)
COc1cc(C)nc(N2CCCC(C(=O)NCC(C)C)C2)n1 (stereo unspecified)	-100% (active)
O=C(Oc1cccc(N2C(=O)C3C4c5ccccc5C(c5ccccc54)C3C2=O)c1)c1ccco1 (stereo unspecified)	-97.3% (active)
COc1ccc(CNC(=O)CN(Cc2ccc(Cl)cc2)S(C)(=O)=O)cc1	48.3%
O=C(c1ccc2c(c1)OCO2)N1CCN(C(=O)c2ccco2)CC1	54.5%
CCCc1cc(=O)[nH]c(SCC(=O)N2CCN(S(=O)(=O)c3ccc(C)cc3C)CC2)n1	-20%

SMILES	activity change (PNC), negative = inhibition
Cc1cc(Cl)ccc1NC(=S)N1CCC(C(N)=O)(N2CCCCC2)CC1	74.5%
COc1ccc(C/C(C)=N/NC(=O)c2ccncc2)cc1	36.6%
COc1ccc(C(=O)CN(C(=O)c2ccc(Cl)cc2)N2C(=O)c3ccccc3C2=O)cc1	-9.88%
CC(C)CNC(=O)c1cc(-c2ccc(Br)cc2)on1	-2.59%
COC(=O)c1ccc(Cc2ccccc2)o1	13.6%
O=C1/C(=C\c2cccnc2)CN(Cc2ccccc2)C/C1=C\c1cccnc1	-112% (active)
Cc1ccc(C(C)NC(=O)Cn2nc(C)c([N+](=O)[O-])c2C)cc1 (stereo unspecified)	1.18%
CC(NC(=O)CCC(=O)N1CCN(S(=O)(=O)c2ccc(Cl)cc2)CC1)c1ccccc1 (stereo unspecified)	-12.6%
Cc1c(Cl)cccc1NC(=O)Nc1ccc(C(=O)N2CCCC2)cc1	-83.7% (active)
O=C1NC(c2ccccc2)CCC1(Cl)Cl (stereo unspecified)	-7.09%
Cc1cnc(NC(=O)CSc2nnc(-c3ccccc3)n2Cc2ccccc2)s1	-8.74%
CCCCN(CC)CCNC(=O)c1[nH]c(C)c(C(C)=O)c1C	-4.29%
CC(=O)NNC1=Nc2ccccc2N(C)C(C)C1 (stereo unspecified)	41.2%
COc1ccccc1/C=N\Nc1cc(C)nc(-n2nc(C)cc2C)n1	-20.8%
COc1ccc(N2C(=O)CC(SC(C)C)C2=O)cc1 (stereo unspecified)	36.9%
CCCC(=O)Nc1ccc(C(=O)N/N=C/c2ccc[nH]2)cc1	-29.4%
Cc1cccc(N=C2NN=C(c3c[nH]c4ccccc34)CS2)c1	57.4%
CCCCn1c(O)c(N=NC(=O)Cn2c(C(F)(F)F)nc3ccccc32)c2ccccc21	-20%
O=C(Cn1cc(C(F)(F)F)ccc1=O)N/N=C/c1ccc(Cl)cc1Cl	32%
FC(F)(F)c1cc(-c2ccco2)nc(N2CCOCC2)n1	27.9%
NC1=NC(=O)C(Cc2cccc(Cl)c2)S1 (stereo unspecified)	22.5%
Cc1cccc(NC(=S)N(CCN(C)C)C(C)c2ccco2)c1 (stereo unspecified)	5.52%
O=C(/C=C/c1ccc([N+](=O)[O-])cc1)NCCSCc1ccco1	85.9%
COc1ccc(NC(=O)Nc2ccc3nc(C)c(C)nc3c2)cc1	5.41%

SMILES	activity change (PNC), negative = inhibition
COc1cccc(/C=N\NC(=O)C2=NNC(=O)C2C)c1O (stereo unspecified)	-8.21%
Cc1ccc(C(=O)/C=C/c2c(C)nn(-c3ccccc3)c2Cl)cc1	-11.1%
CCOc1nc(-c2ccc(OC)cc2)ccc1-c1noc(-c2cc(OC)c(OC)c(OC)c2)n1	-17.5%
Nc1cccc(CCc2nc3ccccc3[nH]2)c1	-19.2%
CC(=O)Nc1ccc(N2CCOCC2)c(C(=O)Nc2cccc(C)c2)c1	-7.92%
CS(=O)(=O)N(CC(=O)N1CCN(Cc2ccc3c(c2)OCO3)CC1)c1ccc2c(c1)OCO2	-4.43%
O=C(CN1C2=NCCN2c2ccccc21)c1cccs1	-2.86%
COc1cc2c(cc1/C=C1/NC(=O)N(c3ccccc3)C1=O)OCO2	-20.8%
COc1cc(/C=N/NC(=O)Nc2ccccc2)ccc1OCCOc1ccccc1C	-16.5%
Cc1cc(F)ccc1S(=O)(=O)N1CCCOC1CNC(=O)C(=O)NCCC1=CCCCC1 (stereo unspecified)	14.2%
CN(C)CCNC(=O)/C(=C/c1cccc([N+](=O)[O-])c1)NC(=O)c1ccccc1	-1.37%
CC1Cc2ccccc2N1C(=O)Cn1cnc2ccccc2c1=O (stereo unspecified)	-80.4% (active)
O=C(CNS(=O)(=O)c1ccccc1)NCC(=O)OCc1ccccc1F	26%
COc1ccccc1N1CCN(C(=O)c2cc(-c3ccc(Cl)c(Cl)c3)on2)CC1	321%
N#C/C(=C/c1ccc(N2CCOCC2)o1)C(=O)N1CCOCC1	61.9%
Cc1cc(OCCN2CCCC2)ccc1C(C)C	-100% (active)
Brc1ccc(C2CC(c3ccccc3)=Nc3ccccc3N2)cc1 (stereo unspecified)	-29.2%
CCn1c(SCC(=O)Nc2ccccc2F)nc2c(c1=O)SC(C)C2 (stereo unspecified)	-100% (active)
N#CCOc1ccc(C2=NO[C@@H]3[C@@H]4C[C@@H]([C@H]5C(=O)N(c6ccc7c(c6)OCO7)C(=O)[C@@H]45)[C@H]23)cc1	-91.1% (active)
Cc1nn(-c2ccccc2)c(C)c1/C=C/C(=O)OC(C)C(N)=O (stereo unspecified)	7.76%
COc1cccc(/C=N/NC(=O)CNC(=O)c2ccc(S(=O)(=O)N3CCOCC3)cc2)c1OC	69.9%
COc1ccc([C@H]2[C@H](C(C)=O)N3N=Cc4ccccc4C3C23C(=O)OC(C)(C)OC3=O)cc1 (stereo partly specified)	11.5%
Cc1ccc(SCCC(=O)OCC(=O)Nc2ncc(Cl)cc2Cl)cc1	-2.97%
CC(C)(C)NCCCOc1ccc(Cl)cc1C(C)(C)C	-102% (active)
